An excerpt weighted towards active compounds, which were near 1.3% of everything screened.
GRK2 aptamer HTS – inhibitors of human GRK2 displacing RNA aptamer. P25098. bead flow cytometry, FAM-aptamer displacement from GRK2. inhibition of aptamer binding, % at 10 µM. hit rate 0.59% among 330,000. AID 488847;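 active means inhibition of aptamer binding above 40%, roughly 3 SD of noise, on plates passing a quality check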;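 further: median bead fluorescence of bound FAM aptamer so fluorescent compounds give negative values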
Target sequence (P25098 whole entry, looked up): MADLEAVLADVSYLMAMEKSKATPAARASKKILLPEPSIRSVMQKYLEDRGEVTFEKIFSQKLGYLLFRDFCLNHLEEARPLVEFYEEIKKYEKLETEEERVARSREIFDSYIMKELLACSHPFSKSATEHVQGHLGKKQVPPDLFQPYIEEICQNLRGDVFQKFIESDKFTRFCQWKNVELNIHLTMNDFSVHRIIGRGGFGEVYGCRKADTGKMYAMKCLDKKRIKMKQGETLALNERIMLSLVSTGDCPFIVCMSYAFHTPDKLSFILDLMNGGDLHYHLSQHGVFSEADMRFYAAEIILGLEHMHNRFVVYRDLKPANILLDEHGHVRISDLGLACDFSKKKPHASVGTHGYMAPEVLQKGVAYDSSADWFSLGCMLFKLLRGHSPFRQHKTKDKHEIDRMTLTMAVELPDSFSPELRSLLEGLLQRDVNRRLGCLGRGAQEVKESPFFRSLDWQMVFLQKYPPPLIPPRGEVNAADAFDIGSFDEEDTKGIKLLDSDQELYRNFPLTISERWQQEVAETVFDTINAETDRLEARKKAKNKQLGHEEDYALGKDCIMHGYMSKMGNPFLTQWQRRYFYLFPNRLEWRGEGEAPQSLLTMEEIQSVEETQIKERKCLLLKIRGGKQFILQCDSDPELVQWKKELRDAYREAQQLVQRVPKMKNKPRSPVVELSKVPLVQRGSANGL
Beta2AR agonist – human beta-2 adrenergic receptor agonism by FAP; response, % (test concentration not listed); hit rate 0.43% among 340,000; P07550; Am2.2-beta2AR cells, FAP receptor internalization, flow cytometry;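 active means response above a set limit, near 3 SD of response in nonfluorescent compounds, cut at about 42% in these data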
VLA-4 inh – inhibition in a human VLA-4 binding assay; P13612; VLA-4 expressing cells, ligand binding flow cytometry; inhibition, % (about 7 µM as worked out from the volumes in the protocol); hit rate 0.2% among 330,000; AID 2557; in the data active means inhibition above about 50%
A1 inh – inhibitors of the anti-apoptotic protein A1, read as caspase activation; hit rate 0.066% among 330,000; caspase activation, % (test concentration not listed); MEF A1-2A-BIM cells, Caspase-Glo 3/7 luminescence, 3 h; percent of clofoctol response, vehicle zero; AID 2462;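 active means over half of replicate activation scores above 10%, or exactly half above 10 with the replicate mean above 10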
NTR1 agonist – activates human neurotensin receptor 1; hit rate 0.17% among 330,000; P30989; NTR1-U2OS beta-arrestin-GFP spot imaging, agonist mode; activation, % at 20 µM;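 active means activation at or above 40% of the spot to cytoplasm intensity ratio, with at least 20 cells analyzed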;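 further: 0% = DMSO without peptide and 100% = 100 nM NTR1 peptide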
GRK2 inh confirm – human GRK2 inhibition confirmation, cherry pick 1. shares compounds with GRK2 aptamer HTS. bead-bound GRK2, FAM-aptamer displacement, flow cytometry. aptamer displacement, % at 10 µM. hit rate 4% among 2,000;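 active means aptamer displacement above 40%, near three times the noise of non-fluorescent compounds, on plates passing quality checks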;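 further: negative values mostly reflect intrinsic compound fluorescence rather than true enhancement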
Aptamer quench 1 – fluorescent aptamer quenching in GRK2 counter-screen dose response; shares compounds with GRK2 aptamer HTS; Fluorescent RNA aptamer beads, flow cytometry; hits give high values; fluorescence change (kMESF span), kMESF (test concentration not listed); 110 tested, under 10 active; AID 504521;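 active means compounds whose bead fluorescence drops by more than 37 kMESF across the dose range, marking them as dye quenchers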
FAM quench CP1 – aptamer fluorescence quenching in GRK2 counter-screen; AID 504580; fluorescence response (% of DMSO), % at 10 µM; shares compounds with GRK2 aptamer HTS; Carboxyfluorescein RNA aptamer on beads, flow cytometry quenching; hits give low values; 2,000 tested, under 10 active;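 active means compounds that quench the bead-bound fluorescent RNA probe, cutting fluorescence to under half of the solvent control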;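 further: counterscreen run without GRK2 so only probe quenching by compound is measured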
GRK2 CP2 – human GRK2 inhibition confirmation, cherry pick 2; shares compounds with GRK2 aptamer HTS; bead-bound GRK2, FAM-aptamer displacement, flow cytometry; inhibition of aptamer binding, % at 10 µM; 360 tested, under 10 active;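 active means inhibition of aptamer binding above 40%, about triple the noise seen with nonglowing compounds, on plates passing quality control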;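 further: negative values mostly come from compounds that fluoresce themselves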
FAM quench CP2 – counter-screen for GRK2 binding hits: quenchers of fluorescent RNA aptamer | shares compounds with GRK2 aptamer HTS | 360 tested, under 10 active | carboxyfluorescein RNA aptamer beads, flow cytometry quenching; hits give low values | fluorescence response vs DMSO, % at 10 µM;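 active means response vs DMSO under 50%, meaning signal dropped by over half, treated as fluorescence quencher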;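 further: labelled aptamer on streptavidin beads without GRK2 as a quench counter-screen; 100% = bead fluorescence of DMSO wells and lower means quenching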
The depositor's hits bear a star; i = inactive; u = inconclusive; x = no result given.

SMILES	GRK2 aptamer HTS	Beta2AR agonist	VLA-4 inh	A1 inh	NTR1 agonist	GRK2 inh confirm	FAM quench CP1	others
COC(=O)c1ccccc1Nc1ccccc1	54*	2	18	u	-2	-3	97
CNC(=O)NC(=O)COC(=O)c1n[nH]c2ccccc12	45*	-2	-3	1	-1	0	98
Cc1ccc(N(CN2CCCC2=O)C(=O)c2ccccc2)cc1	67*	-5	9	1	1	1	99
O=C(O)c1cccc(-n2cccc2/C=C/[N+](=O)[O-])c1	51*	-1	1	0	0	30	99
CNC(=O)COc1coc(CN2CCN(c3ccc(F)cc3)CC2)cc1=O	0	-1	17	0	-1	x	x
Cn1nc(C(F)(F)F)c(C(=O)Nc2ccc(F)cc2F)c1Cl	47*	-18	13	0	-1	-1	98
CN1CCCC(CN2c3ccccc3Sc3ccccc32)C1 (stereo unspecified)	0	22	24	2	0	x	x
O=C1C=C(Nc2ccc(O)cc2)CC(c2ccco2)C1 (stereo unspecified)	3	-1	-1	0	0	x	x
O=C(COc1ccccc1Cl)NCCCNC(=O)c1cccnc1	4	-4	14	0	-1	x	x
O=[N+]([O-])c1cccc(-c2cc3cccc[n+]3cc2-c2cccc([N+](=O)[O-])c2)c1	0	-4	-4	0	1	x	x
CCN1/C(=C/c2ccc3cc(C)ccc3[n+]2CC)Sc2ccc3sccc3c21	84*	x	i	-1	-4	89*	99	Aptamer quench 1=67*
CCC(CO)[n+]1c(C)cc(/C=C2\Sc3ccccc3N2Cc2ccccc2)cc1C (stereo unspecified)	71*	-389	-303	0	x	30	138
COC(=O)CCC(=O)Nc1ccc(S(=O)(=O)Nc2cc(OC)nc(OC)n2)cc1	38	-3	-1	2	-1	2	98
CCN(CC)CCNC(=O)CNC(=O)c1nn(-c2ccc(OC)cc2)c(=O)c2ccccc12	0	0	6	0	2	1	95
C=CCn1c(SCC(=O)NC)nc2sc3c(c2c1=O)CCC3	1	-7	-13	1	0	x	x	GRK2 CP2=17;FAM quench CP2=99
Cc1ccc(-c2csc(N(CCCN3CCOCC3)C(=O)c3ccco3)n2)cc1	1	9	21	x	8	-3	102
CC(=O)Nc1cc(C)ns1	x	-6	x	x	x	x	x
Cc1ccc(S(=O)(=O)N2CCN(C(=O)CC(C)n3nc(C)c(Cl)c3C)CC2)cc1C (stereo unspecified)	4	4	-6	0	2	x	x
COc1ccc(-c2csc(N(CCCN3CCOCC3)C(=O)c3ccco3)n2)cc1	1	1	-20	1	2	x	x
O=C(COC(=O)c1cc(S(=O)(=O)N2CCOCC2)ccc1F)c1ccccc1	4	8	-10	u	13	x	x
CCOC(=O)CSc1nc2sc(C)c(C)c2c(=O)[nH]1	0	5	3	0	-1	x	x
COc1ccc(NC(C)=O)cc1S(=O)(=O)NCCc1ccccn1	4	-5	9	2	1	x	x
CCCCCc1c2c(cc(O)c1C(=O)O)OC(=O)c1c(cc(OC)cc1C(=O)CCCC)O2	0	-2	-15	0	38	x	x
COc1cccc(NC(=O)CSc2nnc(-c3cc(C)n(-c4ccccc4)c3C)o2)c1	98*	-5	-9	1	2	2	103
COCCNC(=O)c1ccc(CS(=O)(=O)c2ccccc2OC)o1	50*	0	2	0	4	-1	95
SMILES	GRK2 aptamer HTS	Beta2AR agonist	VLA-4 inh	A1 inh	NTR1 agonist	GRK2 inh confirm	FAM quench CP1	others
Cc1cccc(NC(=O)CCS(=O)(=O)c2ccc(Cl)cc2)c1	3	-5	6	0	-1	x	x	GRK2 CP2=0;FAM quench CP2=100
Cc1cc2c(cc1S(=O)(=O)N1CCc3ccccc31)NC(=O)CO2	73*	6	26	0	5	3	97
O=C(CN(Cc1ccc(F)cc1)C(=O)CCC(=O)Nc1nccs1)NCc1ccc(F)cc1	0	-1	3	0	-1	x	x
Cc1ccc(SCC(=O)NC(=O)NC2CCCC2)c(C)c1	x	4	x	x	2	x	x
Cc1ccc(NC(=O)CSc2nc3ccccc3c3nc4ccccc4n23)cc1	0	1	-14	0	6	x	x
N#CC1=C(S)N=C(N)C(c2nc(-c3ccccc3)cs2)C12CCCCC2 (stereo unspecified)	1	14	-4	-1	0	x	x
COc1ccc(-n2nc(C(=O)NCC(=O)NCCN(C)C)c3ccccc3c2=O)cc1	23	3	-2	-1	0	3	93
C=C(C)C(=O)Nc1cccc(C2=NOC3(C2)C[C@H](C(N)=O)N(C(=O)CC#N)C3)c1 (stereo partly specified)	67*	x	-2	1	-5	16	102	Aptamer quench 1=6.5
Cc1ccsc1C(=O)N1CCCC(CO)(Cc2ccccc2)C1 (stereo unspecified)	45*	3	7	2	1	x	x	GRK2 CP2=-9;FAM quench CP2=98
COc1cc(CC(=O)OCC(=O)c2ccc(F)cc2)cc(OC)c1OC	1	0	-14	-2	0	x	x
O=C(/C=C/c1cccc(Br)c1)OCC(=O)N1CCN(c2ccccc2)CC1	76*	-1	-14	0	3	1	99
C=CS(=O)(=O)N(Cc1ccc(Cl)c(Cl)c1)C[C@@H](O)CO	0	2	x	x	-1	x	x
CCCn1c(=O)c2sccc2n2c(CCCC(=O)NCc3cccnc3)nnc12	0	2	7	1	-1	x	x
O=C(CCNS(=O)(=O)c1ccccc1)NNC(=O)C1COc2ccccc2O1 (stereo unspecified)	2	6	-9	1	-2	x	x
Cc1ccn(CC(=O)N2CCCC(N3CCN(c4ccc(F)cc4)CC3)C2)n1 (stereo unspecified)	x	-1	x	x	0	x	x
CCOc1cccc(/C(O)=C2/C(=O)C(=O)N(Cc3cccnc3)C2c2ccco2)c1 (stereo unspecified)	0	0	0	0	-1	x	x
